The source of these data is PubChem BioAssay AID504444 (National Center for Advancing Translational Sciences (NCATS), 2011).

Each structure is given as a SMILES string. In all, about 360,000 compounds went through this assay and about 7,500 (2.1%) were called active. Roughly 20% stayed inconclusive and do not appear here. Many of the other results were omitted from the sample, so actives are more common in it than they were. Unmarked numbers belong to inactive results. The call rests on the fitted dose curve; in most records, active means well fitted inhibition curve with a large enough effect; inconclusive means small, poorly fitted or top-dose-only effect, or effect the other way; inactive means flat fitted curve, though single readings scatter.
On the % scale 0 is the no-effect control and ±100 the full control effect; potency means the concentration at half of the fitted maximal effect.

The experiment can be described thus: Nrf2 qHTS screen for inhibitors. Further: nearly all actives have a fitted effect of over 60% in size. The note with it: A549 ARE-Fluc reporter, luciferase luminescence, 18-24 h; series mostly up to 46 µM; activity change, negative = inhibition: at the top concentration. The text has this: NIH Molecular Libraries Probe Production Network [MLPCN]
NIH Chemical Genomics Center [NCGC]
Assay Provider: Shyam Biswal, Johns Hopkins University
Nrf2 is a transcription factor that maintains cellular redox homoestasis and protects cells from xenobiotics. Nrf2 binds to the antioxidant response element (ARE) to induce gene expression of a broad spectrum of genes that encode for antioxidants. […] Finding a small molecule that act as an inhibitor of Nrf2 function would represent a novel therapeutic target that could lead to improvement in survival of patients undergoing chemo- and/or radio- therapy.
This is the Nrf2 activity measured in the luminescent read.
1. Shibata, T., et al., Genetic Alteration of Keap1 Confers Constitutive Nrf2 Activation and Resistance to Chemotherapy in Gallbladder Cancer. Gastroenterology, 2008.
2. Sjoblom, T., et al., The consensus coding sequences of human breast and colorectal cancers. Science, 2006. 314(5797): p. 268-74.
NCGC Assay Protocol Summary:
A concentration-response assay was performed with A549 ARE_Fluc cells which are suspended in 5% FBS OPTI-MEM. Five uL were dispensed into 1536-well white TC-treated plate using the Kalypsys dispenser to achieve a density of 5000 cells/well in all columns except column 1. The plate is incubated at 37deg C at 5% CO2 for 2 hours before 23 nL of compounds are added with the Kalypsys pin tool equipped with a 1,536-pin array containing 10-nL slotted pins (FP1S10, 0.457-mm diameter, 50.8 mm long; V&P Scientific). The control compounds Budesonide and Staurosporine are both added at a concentration of 2mM and Budesonide is also added as a 1:10 titration, starting at 200uM, to achieve dose-response. After an 18-24 hour incubation at 37deg C at 5% CO2, 5ul of medium is added to column 1. Afterwards 1ul of 5x of CellTiter-Fluor (Promega) is added to every well. The plate is then incubated at 37deg C at 5% CO2 for 30 minutes before they are read on the ViewLux (Perkin Elmer) for a fluorescent read Ex=405(10)/Em=525(10) for a 3 second exposure, 2x binning, and high gain. Then 3 uL of 3x BugLite is dispensed into all wells and the plate is incubated at ambient room temperature for 15 minutes. Afterwards another ViewLux read is performed using the clear filter to get a luminescent read with the settings of 40 second exposure, 2x binning, and high gain. Cytotoxicity is assessed through the first fluorescent read and then biochemical activity against Nrf2 is measured in the luminescent read.
(In general: qHTS replaces the single test concentration by a dilution series.)
`COc1ccc(NC(=O)Cn2c(=O)n(CCC(C)C)c(=O)c3cccnc32)cc1Cl`: the “activity change, negative = inhibition” value was 5.86%.
On to `CCC(CC)COC(=O)C1=C(C)NC(=O)NC1c1ccc([N+](=O)[O-])cc1` (centres undefined), for which the Potency was 25.9 µM (active).
As for `COc1ccc(S(=O)(=O)N2CCN(C(=S)NCC3CCCO3)CC2)cc1OC` (centres undefined), the “activity change, negative = inhibition” value is -20.4%.
On to `COc1cc(C2CC(=O)Oc3cc(OC)c(OC)c(OC)c32)cc(OC)c1OC` (centres undefined), for which the “activity change, negative = inhibition” value was -9.18%.
For the molecule `Cn1c(=O)n(C)c2cc(S(=O)(=O)Nc3ccc(F)cc3)ccc21`, the Potency was 9.2 µM (active).
Take `COc1ccc(C)cc1S(=O)(=O)N1CCN(S(=O)(=O)c2cc(C(=O)O)ccc2C)CC1`: the “activity change, negative = inhibition” value is 4.87%.
`CCOc1ccc(NC(=O)CSc2nnc3c(n2)[nH]c2ccc(S(=O)(=O)N4CCOCC4)cc23)cc1`: the “activity change, negative = inhibition” value is -7.26%.
For `Cc1ccc(O)c(NC(=O)c2cc(-c3ccc(F)cc3)no2)c1`, the “activity change, negative = inhibition” value is 12.9%.
On to `COc1ccc(S(=O)(=O)N(C)C[C@@H]2Oc3ccc(NC(=O)Nc4c(C)noc4C)cc3C(=O)N([C@H](C)CO)C[C@@H]2C)cc1`, for which the “activity change, negative = inhibition” value was -14.7%.
Still for that read-out and setting: under `COc1cccc(N2CCN(S(=O)(=O)c3cc(Br)cc4c3N(C(=O)C3CC3)CC4)CC2)c1` stands -6.76% [at 9.27 µM]; under `COc1ccc(C(=O)NNC(=S)NC(=O)c2ccccc2[N+](=O)[O-])cc1`, -1.05%; under `COc1ccccc1-c1cc(C(F)(F)F)nc(S(=O)(=O)CCCC(=O)Nc2ccc(F)cc2F)n1`, 10.4% [at 9.27 µM].
Still for that read-out and setting: the figure for `O=C(c1ccco1)N(Cc1cccs1)c1ccc(O)cc1` is -5.51%; for `Cc1cc(C)cc(C(=O)NC(CC(N)=O)c2ccc(N3CCC(N4CCCCC4)CC3)c([N+](=O)[O-])c2)c1` (centres undefined) it is -6.31%.
Turning to `CCOC(=O)Cc1csc(NC(=O)Nc2ccccc2)n1`, the “activity change, negative = inhibition” value is 5.68%.
Consider `CCCn1c(C)cc(-c2csc(NC(=O)CCc3nc4ccccc4c(=O)[nH]3)n2)c1C`, for which the “activity change, negative = inhibition” value is -5.04%.
As to `CCOc1ccccc1CNC(=O)c1ccc(-n2c(C)cc3c2CCC(C)C3)cc1` (centres undefined), the “activity change, negative = inhibition” value was 9.8%.
Take `Cc1ccc(C)c(N2CCN(C(=O)Cn3ncn4cccc4c3=O)CC2)c1`: the Potency is 23.1 µM (active).
For `O=C(Cc1ccccc1)Nc1cccc(NC(=O)c2ccccc2)c1`, the Potency is 25.9 µM (active).
As to `COCc1cc(=O)n2[nH]c(C)c(-c3ccccc3)c2n1`, the “activity change, negative = inhibition” value was -21.7%.
With `CC(C)(C)OC(=O)N1CCC(C(=O)Nc2cccc(C(=O)NCCc3ccccc3)c2)CC1`, the “activity change, negative = inhibition” value is -0.0845%.
`Cc1nc(N2CCOCC2)c2c(C)c(C(=O)Nc3ccc(C(F)(F)F)cc3)sc2n1`: the Potency is 9.2 µM (active).
In the case of `COc1ccccc1N1CCN(CCCNC(=O)c2cnn(-c3ccccc3Cl)c2C2CCN(C(=O)OC(C)(C)C)CC2)CC1`, the “activity change, negative = inhibition” value is -16.8%.
In the case of `COc1ccc(C)cc1NC(=O)COCc1cc(-c2cccs2)on1`, the “activity change, negative = inhibition” value is -15.1%.
In the case of `Cc1ccc(C)c(N2CCN(Cc3nnc(-c4ccccc4)o3)CC2)c1`, the “activity change, negative = inhibition” value was 0.374%.
Consider `O=C(Oc1cccc(C(=S)N2CCOCC2)c1)c1cccc(Cl)c1`, for which the “activity change, negative = inhibition” value was -4.92%.
The same measure, in the same setting: the figure for `O=C(NCCCO)c1nn(-c2ccc(Cl)cc2)nc1CO` is -0.928%.
On to `CCOC(=O)c1cnc(-n2nc(C)cc2C)nc1NNc1cc(C)nc(-c2ccccc2)n1`, for which the Potency was 4.11 µM (active).
With `COc1ccc(-c2cc(NCc3ccc(F)cc3)n3cnnc3n2)cc1`, the “activity change, negative = inhibition” value was -20.5%.
Still for that read-out and setting: under `COc1ccc(-n2nnnc2SCC(=O)NCc2cccs2)cc1` stands 1.52%; under `Cc1ccc(S(=O)(=O)N2CCN(C(=O)Cn3c(=O)cnc4ccccc43)CC2)c(C)c1`, -5.38%.
`CCOC(=O)c1cnc(SCC(=O)Nc2cccc(OC)c2)nc1N`: the Potency is 25.9 µM (active).
`CC(=O)OC1=C(C(C)=O)N(Cc2ccccc2)S(=O)(=O)c2ccccc21`: the “activity change, negative = inhibition” value is -4.38%.
Still for that read-out and setting: the figure for `O=C(Nc1ccc(C(=O)N2CCOCC2)cc1)Nc1cccc(C(F)(F)F)c1` is -28.3%; for `COc1ccc(COC(=O)c2ccc(Cl)c(S(=O)(=O)N3CCOCC3)c2)cc1F` it is -8.75%.
`Cc1ccccc1-c1ccc(Nc2ccc(C(=O)N3CCOCC3)cc2)nn1`: the “activity change, negative = inhibition” value is 6.18%.
On to `COc1ccc(CN2CCN(C(=O)c3cc(C4CC4)nn3-c3ccccc3)CC2)cc1F`, for which the “activity change, negative = inhibition” value was -18.2%.
Consider `COc1ccc(-c2ccc3ncnc(NCc4cccs4)c3c2)cc1OC`, for which the “activity change, negative = inhibition” value is -24.9%.
With `COc1cccc(/C=N\NC(=O)C2=NNC(=O)C2C)c1O` (centres undefined), the “activity change, negative = inhibition” value is -3.51%.
In the case of `COc1ccc2[nH]c3nc(SCC(=O)NC4CC4)nnc3c2c1`, the “activity change, negative = inhibition” value was 0.184%.
Consider `Cc1ccc(-n2ncc3c2CCCC3NC(=O)c2cnccn2)cc1C` (centres undefined), for which the Potency is 20.6 µM (active).
Turning to `COC(=O)CN1C(=O)CSc2ccc(S(=O)(=O)Nc3cc(C)ccc3C)cc21`, the “activity change, negative = inhibition” value was 10.2%.
As to `C=CC[C@@H](CC(=O)N[C@H](CO)Cc1ccccc1)C(=O)N[C@H](C)COC(=O)[C@@H](CC=C)Cc1ccc(F)cc1`, the “activity change, negative = inhibition” value was -13%.
As for `Cc1cc(C(=O)OCC(=O)Nc2nccs2)c2ccccc2n1`, the “activity change, negative = inhibition” value is 19.8%.
For the molecule `CN(C(=O)CSc1nncc2ccccc12)C1CCCCC1`, the “activity change, negative = inhibition” value is 12.5%.
In the case of `CC(=O)c1c(C)[nH]c(C(=O)OCC(=O)Nc2c(C)cccc2C)c1C`, the Potency is 13 µM (active).
`COCCNC(=O)CSc1nc(-c2ccccc2)[nH]c1-c1ccc(C)cc1`: the “activity change, negative = inhibition” value was -5.73%.
Regarding `COc1ccc(C(=O)OCC(=O)c2ccc(C)c(S(=O)(=O)N3CCOCC3)c2)cc1OC`, the Potency is 20.6 µM (active).
Turning to `Cc1cc2c(cc1C)C(c1cccc(OC(C)C)c1)CC(=O)N2` (centres undefined), the Potency is 16.4 µM (active).
